Assay results as given in PubChem BioAssay (NCATS).
Inconclusive results are not listed. The source made the active and inactive calls. Unless noted, calls follow the shape of the dose curve; as a rule, active = well fitted curve in the direction sought with a large enough effect; inconclusive = small, poorly fitted or top-dose-only effect, or another doubt; inactive = no such curve, though single readings can be large; an effect the other way counts as inactive or inconclusive.

What was measured:
[1] = target: DNA repair nuclease/redox regulator APEX1 (Homo sapiens) (UniProt P27695); test: qHTS Validation Assay for Inhibitors of the Human Apurinic/apyrimidinic Endonuclease 1 (APE1) (AID 1705;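 also: TAMRA fluorescence gain over two minutes as APE1 cuts a quenched THF abasic duplex; series mostly up to about 57 µM; % is scaled to controls: 0 for no effect and ±100 for the full control effect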)
DNA repair nuclease/redox regulator APEX1 (Homo sapiens), sequence (P27695 whole entry, looked up): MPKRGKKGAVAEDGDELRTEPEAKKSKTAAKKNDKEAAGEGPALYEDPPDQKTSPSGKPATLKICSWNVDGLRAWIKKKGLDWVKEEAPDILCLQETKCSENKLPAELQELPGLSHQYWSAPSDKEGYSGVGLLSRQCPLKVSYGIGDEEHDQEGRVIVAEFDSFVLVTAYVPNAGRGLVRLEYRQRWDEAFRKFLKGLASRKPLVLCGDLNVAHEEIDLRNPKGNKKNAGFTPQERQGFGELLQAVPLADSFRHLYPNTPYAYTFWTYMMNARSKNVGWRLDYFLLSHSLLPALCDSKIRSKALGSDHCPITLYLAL
Outline: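 Endonuclease activity of human APE1 is followed as dequenching when the enzyme incises a tetrahydrofuran abasic site in a short duplex labelled 5'-TAMRA/3'-BHQ-2 (50 nM final), after 15 min enzyme–compound preincubation at room temperature.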

[2] = target: Endonuclease 4 (Escherichia coli (strain K12)) (UniProt P0A6C1); test: Counterscreen for APE1 Inhibitors: qHTS Validation Assay for Inhibitors of Endonuclease IV (AID 1708); also: % is scaled to controls: 0 for no effect and ±100 for the full control effect
Outline: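 E. coli EndoIV at 2 nM final, preincubated 15 min at room temperature with compound, then 50 nM TAMRA/BHQ-2 THF abasic-site duplex added. Buffer: 50 mM Tris-HCl pH 7.5, 50 mM NaCl, 2 mM MgCl2, 1 mM DTT, 0.01% Tween-20. Kinetic fluorescence increase, third minus first read.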

[3] = qHTS for differential inhibitors of proliferation of Plasmodium falciparum line GB4 (AID 1816); settings: Potency: Plasmodium falciparum GB4 proliferation inhibition;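 also: parasite growth measured after 72 h incubation; 0% = vehicle DMSO and -100% = reference inhibitor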
[4] = qHTS for differential inhibitors of proliferation of Plasmodium falciparum line 3D7 (AID 1876);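 also: parasite growth measured after three days of culture; 0% = vehicle wells and -100% = reference inhibitor wells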
[5] = qHTS for differential inhibitors of proliferation of Plasmodium falciparum line D10 (AID 1877);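 also: parasites grown with compound for 72 h before DNA staining; plate controls were vehicle wells for no effect and reference inhibitor wells for full effect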
[6] = qHTS for differential inhibitors of proliferation of Plasmodium falciparum line Dd2 (AID 1882); settings: Potency: Plasmodium falciparum Dd2 proliferation inhibition;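 also: series mostly up to about 29 µM; plate controls were DMSO vehicle for no effect and 0.29 µM artemisinin for full effect; nearly all actives have a fitted effect of over 65% in size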
Outline: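 Dd2-infected erythrocytes (0.3% parasitemia, 2.5% hematocrit final) incubated with compound 72 h at 37 C, 5% CO2; lysed with saponin/Triton buffer containing SYBR Green I, incubated overnight in the dark, then read by fluorescence (485/535 nm). Normalized to 0.29 uM artemisinin and DMSO.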

[7] = qHTS for differential inhibitors of proliferation of Plasmodium falciparum line W2 (AID 1883); settings: Potency: Plasmodium falciparum W2 proliferation inhibition;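 also: parasites grown with compound for 72 h before lysis and staining; 0% = vehicle wells and -100% = control inhibitor wells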
[8] = qHTS for differential inhibitors of proliferation of Plasmodium falciparum line HB3 (AID 1886); settings: Potency: Plasmodium falciparum HB3 proliferation inhibition;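 also: parasites grown with compound for 72 h before SYBR Green readout; plate controls were vehicle for no effect and reference inhibitor for full effect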
[9] = qHTS Assay for Modulators of Human Peripheral Myelin Protein 22 (PMP22) Expression/Activity (AID 1967; active = well fitted curve in the direction sought with a large enough effect in the signal ratio; the % refers to the signal ratio;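 also: 0% = untreated cells and 100% end not stated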)
Outline: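 Quantitative HTS in a mouse Schwann cell line expressing dual click beetle luciferases: Pmp22 promoter (green) and control EF-alpha promoter (red). After 24h treatment, corrected green/red signal ratio gave %Activity relative to untreated cells.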

[10] = target: Ferritin light chain (Equus caballus) (UniProt P02791); test: qHTS Validation Assay for Identification of Novel General Anesthetics (AID 2323); also: series mostly up to about 77 µM; % is scaled to controls: 0 for no effect and ±100 for the full control effect
Ferritin light chain (Equus caballus), sequence (P02791 2-175 limits assumed): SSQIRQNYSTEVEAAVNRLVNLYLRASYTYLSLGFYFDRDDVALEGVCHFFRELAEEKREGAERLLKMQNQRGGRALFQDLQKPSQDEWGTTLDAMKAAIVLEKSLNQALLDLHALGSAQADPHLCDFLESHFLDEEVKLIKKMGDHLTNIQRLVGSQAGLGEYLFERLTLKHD
Outline: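 Apoferritin from horse spleen (10 uM) was mixed with 1-aminoanthracene at 50% saturation in PBS, then compounds were added. After 10 min at room temperature, fluorescence was read (ex 380 nm, em 535 nm) and normalized to free-probe and complex controls.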

[11] = target: ATP-dependent DNA helicase Q1 (Homo sapiens) (UniProt P46063); test: qHTS Validation Assay for Inhibitors of RecQ-Like Dna Helicase 1 (RECQ1) (AID 2353);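 also: plate controls were DMSO vehicle for no effect and enzyme-free control for full effect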
ATP-dependent DNA helicase Q1 (Homo sapiens), sequence (P46063 whole entry, looked up): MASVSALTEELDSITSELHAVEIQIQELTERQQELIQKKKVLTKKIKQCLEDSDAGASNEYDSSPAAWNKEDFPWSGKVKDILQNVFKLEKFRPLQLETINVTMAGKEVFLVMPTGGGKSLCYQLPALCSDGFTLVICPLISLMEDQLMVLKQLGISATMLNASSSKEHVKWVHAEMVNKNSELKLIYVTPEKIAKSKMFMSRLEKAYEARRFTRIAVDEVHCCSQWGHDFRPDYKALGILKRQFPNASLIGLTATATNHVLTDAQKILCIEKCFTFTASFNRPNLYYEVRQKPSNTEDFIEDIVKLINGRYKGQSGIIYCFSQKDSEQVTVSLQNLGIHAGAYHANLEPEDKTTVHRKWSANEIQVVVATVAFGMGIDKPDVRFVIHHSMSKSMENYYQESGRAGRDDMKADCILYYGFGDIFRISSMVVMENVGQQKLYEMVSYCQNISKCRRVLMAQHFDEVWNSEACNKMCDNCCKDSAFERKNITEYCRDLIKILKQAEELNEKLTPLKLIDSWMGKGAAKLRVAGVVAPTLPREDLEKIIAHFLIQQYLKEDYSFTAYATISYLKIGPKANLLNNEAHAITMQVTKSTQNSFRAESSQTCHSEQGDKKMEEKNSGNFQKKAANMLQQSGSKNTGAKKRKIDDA
Outline: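 50 nM RECQ1T1 preincubated 15 min with compound in Tris pH 8.0 buffer with MgCl2, DTT, Tween-20 and 2.5 ug/ml poly(dI-dC); started with 200 nM TAMRA/BHQ-2 forked duplex and 2 mM ATP. Unwinding read as fluorescence (525/598 nm), two reads 2 h apart.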

[12] = Validation screen for small molecules that induce DNA re-replication in MCF 10A normal breast cells (AID 463097); also: 0% is about no effect; nearly all actives have a fitted effect of over 60% in size
Outline: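 DNA re-replication was detected as a rise in nuclei with elevated Hoechst fluorescence after a 48 hr compound exposure of MCF 10A cells at 37 C.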

[13] = Quantitative high throughput screen for delayed death inhibitors of the malarial parasite plastid, 48 hour incubation (AID 488752); also: % is scaled to controls: 0 for no effect and ±100 for the full control effect; nearly all actives have a fitted effect of over 65% in size
Outline: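 Erythrocytes infected with firefly luciferase-expressing P. falciparum (2% hematocrit, 0.1% parasitemia) cultured with compound for 48 h at 37 C, 5% CO2, in RPMI 1640/0.5% Albumax. Growth inhibition read as loss of luminescence.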

[14] = target: M-phase phosphoprotein 8 (Homo sapiens) (UniProt Q99549); test: qHTS Validation Assay for Inhibitors for MPP8 Chromodomain Interactions with Methylated Histone Tails (AID 488949);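 also: AlphaScreen signal from MPP8 chromodomain bound to biotinylated H3K9me3 peptide; top concentration of the series differs between compounds; % is scaled to controls: 0 for no effect and ±100 for the full control effect; nearly all actives have a fitted effect of over 55% in size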
M-phase phosphoprotein 8 (Homo sapiens), sequence (Q99549 whole entry, looked up): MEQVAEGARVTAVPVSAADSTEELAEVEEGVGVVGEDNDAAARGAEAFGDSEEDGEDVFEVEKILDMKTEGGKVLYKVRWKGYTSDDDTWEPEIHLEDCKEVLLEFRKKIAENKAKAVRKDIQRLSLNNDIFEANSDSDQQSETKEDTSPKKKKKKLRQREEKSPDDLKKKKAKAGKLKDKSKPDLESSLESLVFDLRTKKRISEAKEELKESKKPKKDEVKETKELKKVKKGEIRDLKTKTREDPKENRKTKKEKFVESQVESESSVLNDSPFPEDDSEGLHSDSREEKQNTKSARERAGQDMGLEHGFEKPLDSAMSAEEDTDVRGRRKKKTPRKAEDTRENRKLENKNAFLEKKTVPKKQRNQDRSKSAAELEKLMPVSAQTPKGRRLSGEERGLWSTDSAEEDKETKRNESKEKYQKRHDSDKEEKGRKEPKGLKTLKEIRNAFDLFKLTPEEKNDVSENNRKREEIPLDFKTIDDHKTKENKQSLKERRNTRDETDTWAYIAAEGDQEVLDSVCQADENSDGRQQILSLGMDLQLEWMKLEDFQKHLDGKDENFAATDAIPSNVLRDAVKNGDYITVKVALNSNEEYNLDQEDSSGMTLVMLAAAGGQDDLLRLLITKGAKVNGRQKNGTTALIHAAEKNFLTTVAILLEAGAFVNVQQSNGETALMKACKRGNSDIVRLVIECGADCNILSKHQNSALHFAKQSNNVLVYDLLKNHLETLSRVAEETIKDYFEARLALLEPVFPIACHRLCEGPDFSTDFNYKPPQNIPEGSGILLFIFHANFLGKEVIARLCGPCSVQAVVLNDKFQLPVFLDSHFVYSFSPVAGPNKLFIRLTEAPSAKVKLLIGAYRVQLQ
Outline: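 Disruption of the preformed MPP8–trimethyl-H3K9 peptide complex (both 50 nM, 30 min, RT) is measured after 30 min compound exposure, using AlphaScreen proximity beads; aurintricarboxylic acid titration serves as plate control.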

[15] = target: Transient receptor potential cation channel subfamily V member 1 (Homo sapiens) (UniProt Q8NER1); test: HTS Assay for Compounds that Act as Enhancers of the Vanilloid Receptor 1 (AID 488979); also: 0% is about no effect
Transient receptor potential cation channel subfamily V member 1 (Homo sapiens), sequence (Q8NER1 whole entry, looked up): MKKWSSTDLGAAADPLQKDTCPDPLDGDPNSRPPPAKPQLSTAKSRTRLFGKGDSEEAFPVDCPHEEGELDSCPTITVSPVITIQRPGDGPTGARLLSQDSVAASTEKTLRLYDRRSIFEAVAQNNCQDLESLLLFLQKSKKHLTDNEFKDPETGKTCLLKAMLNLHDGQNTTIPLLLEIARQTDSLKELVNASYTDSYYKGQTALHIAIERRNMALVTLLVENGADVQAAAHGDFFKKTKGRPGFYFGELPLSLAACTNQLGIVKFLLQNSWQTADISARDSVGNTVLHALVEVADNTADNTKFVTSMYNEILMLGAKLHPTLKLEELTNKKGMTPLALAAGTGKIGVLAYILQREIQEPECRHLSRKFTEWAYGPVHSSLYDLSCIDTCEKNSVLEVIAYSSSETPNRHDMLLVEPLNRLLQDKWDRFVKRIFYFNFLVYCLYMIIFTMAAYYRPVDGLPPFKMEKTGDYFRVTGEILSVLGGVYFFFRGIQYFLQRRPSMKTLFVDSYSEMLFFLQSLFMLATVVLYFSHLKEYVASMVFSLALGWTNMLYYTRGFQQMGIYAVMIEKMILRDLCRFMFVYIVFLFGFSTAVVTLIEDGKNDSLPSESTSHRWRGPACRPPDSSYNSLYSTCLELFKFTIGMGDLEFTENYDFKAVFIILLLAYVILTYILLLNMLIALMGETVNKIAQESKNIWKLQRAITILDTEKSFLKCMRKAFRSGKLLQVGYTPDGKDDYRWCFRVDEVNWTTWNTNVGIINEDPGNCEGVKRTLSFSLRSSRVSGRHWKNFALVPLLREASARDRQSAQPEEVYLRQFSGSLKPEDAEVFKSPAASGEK
Outline: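 TRPV1 cells loaded with Fluo-8 calcium dye; compound added and Ca2+ signal (ex 480/em 520 nm) followed 3 min, then capsaicin at EC20 added and read 2 more min to detect enhancement.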

[16] = target: Thyrotropin receptor (Homo sapiens) (UniProt P16473); test: qHTS Assay for Antagonists of the Thyroid Stimulating Hormone Receptor (AID 488980); also: series mostly up to about 58 µM; 0% is about no effect
Thyrotropin receptor (Homo sapiens), sequence (P16473 whole entry, looked up): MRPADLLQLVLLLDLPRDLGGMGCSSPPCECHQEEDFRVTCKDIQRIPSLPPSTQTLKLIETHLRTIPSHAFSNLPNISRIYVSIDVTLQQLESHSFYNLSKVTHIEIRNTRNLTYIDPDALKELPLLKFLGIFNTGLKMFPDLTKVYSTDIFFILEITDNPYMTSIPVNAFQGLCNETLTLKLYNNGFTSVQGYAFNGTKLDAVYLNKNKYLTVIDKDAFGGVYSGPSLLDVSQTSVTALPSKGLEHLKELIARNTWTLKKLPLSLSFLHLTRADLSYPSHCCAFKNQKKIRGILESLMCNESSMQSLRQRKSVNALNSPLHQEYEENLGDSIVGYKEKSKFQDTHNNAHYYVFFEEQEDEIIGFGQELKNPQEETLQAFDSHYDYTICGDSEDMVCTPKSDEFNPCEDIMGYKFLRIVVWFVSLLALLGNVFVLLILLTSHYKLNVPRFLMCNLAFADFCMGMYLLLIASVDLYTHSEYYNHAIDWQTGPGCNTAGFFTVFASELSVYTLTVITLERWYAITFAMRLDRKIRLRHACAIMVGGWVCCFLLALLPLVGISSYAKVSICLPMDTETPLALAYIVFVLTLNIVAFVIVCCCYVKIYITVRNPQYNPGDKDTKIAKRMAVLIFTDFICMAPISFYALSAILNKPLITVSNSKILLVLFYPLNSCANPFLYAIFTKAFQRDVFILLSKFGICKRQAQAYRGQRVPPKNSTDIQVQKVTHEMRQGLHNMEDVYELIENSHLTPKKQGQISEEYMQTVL
Outline: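 Cells expressing human TSHR (HEK293) are dispensed in HBSS/HEPES containing 70 uM RO 20-1724, compound is added, then TSH at EC80 (4 nM final). Antibody in lysis buffer follows, 30 minutes at room temperature before HTRF detection.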

[17] = target: Thyrotropin-releasing hormone receptor (Homo sapiens) (UniProt P34981); test: qHTS for Small Molecule Agonists and Allosteric Enhancers of Human TRH Receptor: Validation Screen for Agonists (AID 493127;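 active = calcium activation more than 3 SD above the typical response in the agonist read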; also: 0% is about no effect); settings: TRH receptor agonist cell assay; at 2 µM; hits give high values
Thyrotropin-releasing hormone receptor (Homo sapiens), sequence (P34981 whole entry, looked up): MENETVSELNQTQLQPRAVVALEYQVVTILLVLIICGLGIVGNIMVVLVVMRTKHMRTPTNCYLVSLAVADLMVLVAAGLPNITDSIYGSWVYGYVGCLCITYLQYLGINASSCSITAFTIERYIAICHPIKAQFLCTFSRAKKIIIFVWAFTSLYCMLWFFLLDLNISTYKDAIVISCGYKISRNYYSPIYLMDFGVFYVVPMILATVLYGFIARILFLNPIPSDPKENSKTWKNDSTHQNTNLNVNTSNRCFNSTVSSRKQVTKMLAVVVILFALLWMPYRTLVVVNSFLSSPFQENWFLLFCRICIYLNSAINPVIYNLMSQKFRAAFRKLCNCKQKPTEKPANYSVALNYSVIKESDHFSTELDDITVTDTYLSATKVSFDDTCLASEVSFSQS
Outline: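 TRHR cells loaded with fluo-8 calcium dye; FDSS kinetic fluorescence (Ex 480/Em 530) read at 1 s/cycle after 23 nL compound addition. Agonist-mode calcium response recorded before the 10 nM TRH (EC20) addition.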

[18] = target: Galactokinase (Homo sapiens) (UniProt P51570); test: qHTS Validation Assay for Inhibitors of Human Galactokinase (GALK) (AID 493189); also: 0% is about no effect
Galactokinase (Homo sapiens), sequence (P51570 whole entry, looked up): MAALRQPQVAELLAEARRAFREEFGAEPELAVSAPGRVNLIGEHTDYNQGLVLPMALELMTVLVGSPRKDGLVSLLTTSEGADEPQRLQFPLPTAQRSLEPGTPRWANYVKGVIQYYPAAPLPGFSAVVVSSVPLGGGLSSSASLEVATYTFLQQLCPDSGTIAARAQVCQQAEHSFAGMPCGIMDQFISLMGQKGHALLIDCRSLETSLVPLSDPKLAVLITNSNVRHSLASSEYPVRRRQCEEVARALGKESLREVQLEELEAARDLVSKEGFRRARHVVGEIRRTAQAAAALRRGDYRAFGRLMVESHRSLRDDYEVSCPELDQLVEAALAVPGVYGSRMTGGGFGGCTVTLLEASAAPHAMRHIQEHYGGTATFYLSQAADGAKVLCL
Outline: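 Compounds were pin-transferred into ATP buffer, then GALK-galactose mix was added (final 5 nM enzyme, 100 uM galactose, 35 uM ATP). After 1 h at room temperature, remaining ATP was measured luminescently.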

[19] = Validation screen for small molecules that induce DNA re-replication in SW480 colon adenocarcinoma cells (AID 504364); also: 0% is about no effect
Outline: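 SW480 cells (250/well) exposed 48 h at 37 C, 5% CO2, then Hoechst-stained 40 min. Nuclear DNA content imaged by fluorescence scanning (405 nm excitation, 500-530 nm emission); re-replication scored as increased nuclei with elevated intensity.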

[20] = target: DNA dC->dU-editing enzyme APOBEC-3G (Homo sapiens) (UniProt Q9HC16); test: qHTS for inhibitors of Vif-A3G interactions: Validation (AID 588379); also: 0% is about no effect
DNA dC->dU-editing enzyme APOBEC-3G (Homo sapiens), sequence (Q9HC16 whole entry, looked up): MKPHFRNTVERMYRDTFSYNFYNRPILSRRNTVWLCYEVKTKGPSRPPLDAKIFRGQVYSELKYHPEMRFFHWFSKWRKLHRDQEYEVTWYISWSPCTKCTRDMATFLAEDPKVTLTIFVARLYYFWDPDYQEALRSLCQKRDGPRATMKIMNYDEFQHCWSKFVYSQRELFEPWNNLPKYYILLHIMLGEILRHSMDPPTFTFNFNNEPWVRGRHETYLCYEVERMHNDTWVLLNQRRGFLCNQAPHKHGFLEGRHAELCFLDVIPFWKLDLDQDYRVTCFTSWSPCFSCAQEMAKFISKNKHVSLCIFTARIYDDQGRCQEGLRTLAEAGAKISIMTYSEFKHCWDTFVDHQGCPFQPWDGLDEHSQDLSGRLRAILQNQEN
Outline: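 HeLa cells stably expressing Vif and A3G-eYFP, 700 cells/well, incubated overnight at 37 deg C, then exposed to compound overnight at 37 deg C. Inhibition of Vif-mediated degradation read as increased yellow fluorescence (Ex 488/Em 500-530) by laser-scanning cytometry.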

[21] = tested on: Zika virus NS2B-NS3 protease; test: Primary screen GU AMC qHTS for Zika virus inhibitors (AID 1347154);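 also: 0% = no-inhibitor control and -100% = no-enzyme control; nearly all actives have a fitted effect of over 70% in size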
Outline: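 Unlinked Zika NS2B hydrophilic domain–NS3 protease complex at 25 nM in 10 mM Tris-HCl pH 8.0, 0.01% Tween 20, with an AMC peptide substrate. Fluorescence change (340/450 nm) over 15 min at room temperature, normalized to controls, fitted to 4-parameter Hill.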

[22] = Primary qHTS for small molecule stabilizers of the endoplasmic reticulum resident proteome: Secreted ER Calcium Modulated Protein (SERCaMP) assay (AID 1508630); also: % is scaled to controls: 0 for no effect and ±100 for the full control effect
Outline: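 GLuc-SERCaMP-expressing SH-SY5Y cells, pretreated 16 h with compound, are challenged with thapsigargin to empty ER calcium stores; after 4 h, coelenterazine is added directly to the medium and luminescence is imaged.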

O=C(O)c1cc(=O)c2ccc(Cl)cc2[nH]1
inactive: Potency [1] | Potency [2] | Potency [3] | Potency [4] | Potency [5] | Potency [6] | Potency [7] | Potency [8] | outcome [9] | outcome [10] | Potency [11] | Potency [12] | Potency [13] | Potency [14] | outcome [15] | outcome [16] | activation [17] 1.31% | outcome [18] | outcome [19] | Potency [20] | Potency [21] | Potency [22]
